This note sets out measurements from the supplement of paper PMC10849652.

About 8,800 targets were measured; listed, in parts, are those with a hit and a random draw of the rest. About 0.5% of all pairs of compound and target were hits. Unmarked numbers belong to inactive results.

Holding throughout (assay): log2 fold change, soluble protein after heating vs DMSO (PISA); higher = thermal stabilisation; K562 lysate, 10 uM; active = over 0.2 and 3.5 SD of the protein, either way, in both replicates (recomputed)
Compound in one assay: CCCS(=O)(=O)Nc1ccc(F)c(C(=O)c2c[nH]c3ncc(-c4ccc(Cl)cc4)cc23)c1F [vemurafenib]
Put shortly:
(§1)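 K562 pellets were dounce-homogenised in PBS pH 7.4 with 1 mM MgCl2, and the crude extract at 1 mg/mL protein was treated with 10 μM compound for 30 min. Aliquots were heated for 3 min across 48°C-58°C, pooled, and brought to 0.5% NP-40 at 4°C; soluble protein was the supernatant after 21,000xg for 90 min. Soluble protein was quantified by TMTpro 16plex LC-MS/MS with channel sums equalised, and reported as log2 fold change in thermal stability against DMSO controls, with values from duplicates.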

Compound in the next assay: CCN(CCCOc1ccc2c(Nc3cc(CC(=O)Nc4cccc(F)c4)[nH]n3)ncnc2c1)CCOP(=O)(O)O [barasertib]
In short, it runs like this:
as §1

Compound in assay [1]: CC[C@@H]1C(=O)N(C)c2cnc(Nc3ccc(C(=O)NC4CCN(C)CC4)cc3OC)nc2N1C1CCCC1
Put shortly:
as §1

Compound in the next assay: CN1CCN(CCOc2cc(OC3CCOCC3)c3c(Nc4c(Cl)ccc5c4OCO5)ncnc3c2)CC1 [saracatinib]
Put shortly:
as §1

Compound in a further assay: CNC(=O)c1ccc(Nc2ncc(C(F)(F)F)c(NCc3nccnc3N(C)S(C)(=O)=O)n2)cc1 [defactinib]
In short, it runs like this:
as §1

Compound in assay [2]: CNc1nc(-c2ccc3c(N)n[nH]c3c2)cc(N2C[C@@H](C(=O)NC3CCCCC3)CC[C@H]2C)n1
In short, it runs like this:
as §1

Compound in the next assay: COC(=O)N[C@@H](C)CNc1nccc(-c2cn(C(C)C)nc2-c2cc(Cl)cc(NS(C)(=O)=O)c2F)n1 [encorafenib]
In short, it runs like this:
as §1

Compound in assay [3]: COC(=O)[C@H](CCSC)NC(=O)C1=C(C=C(C=C1)NC[C@H](CS)N)C2=CC=CC=C2
In short, it runs like this: as §1

Compound in a further assay: COc1cc(Nc2ncc3c(n2)-c2ccc(Cl)cc2C(c2c(F)cccc2OC)=NC3)ccc1C(=O)O [alisertib]
In short, it runs like this:
as §1

Compound in another assay: COc1cc2ncnc(Nc3ccc(F)c(Cl)c3)c2cc1OCCCN1CCOCC1 [gefitinib]
In short, it runs like this: as §1

Compound in assay [4]: CCCS(=O)(=O)Nc1ccc(F)c(C(=O)c2c[nH]c3ncc(Cl)cc23)c1F
Put shortly:
as §1

Compound in another assay: CC[C@@H]1C(=O)N(C)c2cnc(Nc3ccc(C(=O)N[C@H]4CC[C@H](N5CCN(CC6CC6)CC5)CC4)cc3OC)nc2N1C(C)C [volasertib]
Put shortly:
as §1

Compound in assay [5]: CCn1c(C(=O)N(C2CC2)C2CC2)cc2c3c(ncn3C)c(Nc3cc(C)n(C)n3)nc21
In short, it runs like this:
as §1

Compound in assay [6]: CCn1cc(-c2ccnc3[nH]c(-c4cccc(CN(C)C)c4)cc23)c(-c2ccc(NC(=O)N(C)C)cc2)n1
Put shortly:
as §1

Compound in assay [7]: CN1CCC(CNc2ccc3ncc(-c4cccc(OC(F)(F)F)c4)n3n2)CC1
In short, it runs like this:
as §1

Compound in a further assay: CN1CCN(c2nc(C3=C(c4c[nH]c5ccccc45)C(=O)NC3=O)c3ccccc3n2)CC1 [sotrastaurin]
Put shortly:
as §1

Compound in the next assay: CN1CC[C@H](c2c(O)cc(O)c3c(=O)cc(-c4ccccc4Cl)oc23)[C@H](O)C1 [alvocidib]
Put shortly: as §1

Compound in the next assay: CN1CCc2c(c3ccccc3n2Cc2ccc(C(=O)NO)cc2)C1 [Tubastatin A]
Put shortly:
as §1

Compound in assay [8]: CNC(=O)C1=CC=CC=C1NC2=NC(=NC=C2Cl)NC3=C(C=C(C=C3)N4CCOCC4)OC
Put shortly:
as §1

Compound in assay [9]: COc1cc2nc(-c3cc(F)ccc3O)nc(N[C@@H]3CNC[C@H]3C(C)(C)O)c2cc1OC
In short, it runs like this: as §1

UniProt Q6N022, sequence (Q6N022 whole entry, looked up): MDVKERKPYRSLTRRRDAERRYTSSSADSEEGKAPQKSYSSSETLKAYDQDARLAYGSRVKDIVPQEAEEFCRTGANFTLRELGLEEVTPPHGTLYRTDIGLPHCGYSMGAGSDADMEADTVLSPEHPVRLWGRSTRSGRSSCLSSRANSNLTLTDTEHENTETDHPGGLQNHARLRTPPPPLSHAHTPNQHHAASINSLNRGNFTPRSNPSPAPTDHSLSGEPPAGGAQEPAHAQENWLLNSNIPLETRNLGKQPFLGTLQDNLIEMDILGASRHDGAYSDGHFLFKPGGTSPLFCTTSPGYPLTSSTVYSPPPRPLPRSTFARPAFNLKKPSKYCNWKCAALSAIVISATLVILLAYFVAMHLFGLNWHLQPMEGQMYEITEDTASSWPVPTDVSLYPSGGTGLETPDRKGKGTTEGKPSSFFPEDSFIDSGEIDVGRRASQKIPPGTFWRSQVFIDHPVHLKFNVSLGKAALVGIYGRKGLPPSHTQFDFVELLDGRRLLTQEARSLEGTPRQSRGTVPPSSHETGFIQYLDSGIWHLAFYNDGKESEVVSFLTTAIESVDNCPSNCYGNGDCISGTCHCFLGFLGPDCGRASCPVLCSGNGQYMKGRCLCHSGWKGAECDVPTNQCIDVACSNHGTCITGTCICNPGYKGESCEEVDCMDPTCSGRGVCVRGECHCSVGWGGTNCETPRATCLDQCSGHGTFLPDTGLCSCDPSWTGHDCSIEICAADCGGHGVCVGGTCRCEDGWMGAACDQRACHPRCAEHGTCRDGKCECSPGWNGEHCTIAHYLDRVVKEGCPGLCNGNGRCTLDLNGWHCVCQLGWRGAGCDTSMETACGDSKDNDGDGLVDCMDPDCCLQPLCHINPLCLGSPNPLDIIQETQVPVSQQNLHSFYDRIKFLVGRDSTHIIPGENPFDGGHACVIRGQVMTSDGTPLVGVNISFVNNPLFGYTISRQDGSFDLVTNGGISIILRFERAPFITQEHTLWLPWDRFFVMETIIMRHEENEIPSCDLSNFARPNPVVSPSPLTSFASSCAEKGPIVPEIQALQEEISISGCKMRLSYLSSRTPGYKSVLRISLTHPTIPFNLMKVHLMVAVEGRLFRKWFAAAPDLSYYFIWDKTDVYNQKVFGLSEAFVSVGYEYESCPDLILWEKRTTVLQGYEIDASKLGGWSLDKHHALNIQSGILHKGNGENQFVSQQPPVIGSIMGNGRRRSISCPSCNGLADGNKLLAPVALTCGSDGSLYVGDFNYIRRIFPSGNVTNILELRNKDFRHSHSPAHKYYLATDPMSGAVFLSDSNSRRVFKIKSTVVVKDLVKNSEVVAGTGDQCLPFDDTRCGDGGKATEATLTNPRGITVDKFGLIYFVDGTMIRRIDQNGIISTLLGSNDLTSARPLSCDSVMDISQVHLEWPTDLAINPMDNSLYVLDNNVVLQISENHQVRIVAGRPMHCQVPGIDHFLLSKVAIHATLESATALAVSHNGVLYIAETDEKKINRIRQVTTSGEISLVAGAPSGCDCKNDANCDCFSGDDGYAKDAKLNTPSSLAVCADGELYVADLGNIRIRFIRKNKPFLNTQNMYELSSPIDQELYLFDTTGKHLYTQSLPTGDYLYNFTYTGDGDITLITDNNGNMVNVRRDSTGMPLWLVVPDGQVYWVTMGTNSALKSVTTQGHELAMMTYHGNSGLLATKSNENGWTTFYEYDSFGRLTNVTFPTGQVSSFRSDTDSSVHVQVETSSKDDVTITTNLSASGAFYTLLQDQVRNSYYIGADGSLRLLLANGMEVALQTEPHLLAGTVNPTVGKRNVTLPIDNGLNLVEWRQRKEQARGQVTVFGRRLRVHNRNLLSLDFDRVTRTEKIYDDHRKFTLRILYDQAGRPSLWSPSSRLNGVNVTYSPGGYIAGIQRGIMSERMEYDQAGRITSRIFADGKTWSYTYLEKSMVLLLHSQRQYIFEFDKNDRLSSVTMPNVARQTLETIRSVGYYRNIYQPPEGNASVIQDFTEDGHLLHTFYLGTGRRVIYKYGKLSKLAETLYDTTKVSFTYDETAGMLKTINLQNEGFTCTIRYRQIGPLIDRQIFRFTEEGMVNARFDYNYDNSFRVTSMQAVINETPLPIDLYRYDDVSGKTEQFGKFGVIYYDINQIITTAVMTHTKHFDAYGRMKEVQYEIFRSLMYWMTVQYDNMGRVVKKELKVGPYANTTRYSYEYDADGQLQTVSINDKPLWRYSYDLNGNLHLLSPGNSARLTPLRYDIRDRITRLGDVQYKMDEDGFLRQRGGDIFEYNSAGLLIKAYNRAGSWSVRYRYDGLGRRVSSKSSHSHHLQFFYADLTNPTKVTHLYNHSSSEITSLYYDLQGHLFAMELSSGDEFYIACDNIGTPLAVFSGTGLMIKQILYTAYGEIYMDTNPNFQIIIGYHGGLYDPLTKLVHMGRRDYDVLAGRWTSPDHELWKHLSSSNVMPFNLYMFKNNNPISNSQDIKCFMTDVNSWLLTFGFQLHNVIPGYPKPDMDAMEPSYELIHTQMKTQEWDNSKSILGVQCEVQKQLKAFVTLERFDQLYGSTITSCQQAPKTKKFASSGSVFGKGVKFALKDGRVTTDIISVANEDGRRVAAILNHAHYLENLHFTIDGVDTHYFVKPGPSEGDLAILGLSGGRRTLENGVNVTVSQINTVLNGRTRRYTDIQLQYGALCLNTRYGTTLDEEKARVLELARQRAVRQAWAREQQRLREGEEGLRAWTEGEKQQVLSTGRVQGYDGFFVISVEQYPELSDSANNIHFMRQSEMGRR
UniProt P55851, sequence (P55851 whole entry, looked up): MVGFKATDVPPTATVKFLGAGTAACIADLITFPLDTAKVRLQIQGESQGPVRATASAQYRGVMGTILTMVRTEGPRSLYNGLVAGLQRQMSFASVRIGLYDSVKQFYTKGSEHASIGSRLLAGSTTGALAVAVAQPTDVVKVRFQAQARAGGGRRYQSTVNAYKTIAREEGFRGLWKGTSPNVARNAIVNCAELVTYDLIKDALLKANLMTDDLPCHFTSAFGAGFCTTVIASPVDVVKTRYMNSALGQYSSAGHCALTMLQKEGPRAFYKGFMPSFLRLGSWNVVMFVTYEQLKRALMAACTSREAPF
UniProt P10646, sequence (P10646 whole entry, looked up): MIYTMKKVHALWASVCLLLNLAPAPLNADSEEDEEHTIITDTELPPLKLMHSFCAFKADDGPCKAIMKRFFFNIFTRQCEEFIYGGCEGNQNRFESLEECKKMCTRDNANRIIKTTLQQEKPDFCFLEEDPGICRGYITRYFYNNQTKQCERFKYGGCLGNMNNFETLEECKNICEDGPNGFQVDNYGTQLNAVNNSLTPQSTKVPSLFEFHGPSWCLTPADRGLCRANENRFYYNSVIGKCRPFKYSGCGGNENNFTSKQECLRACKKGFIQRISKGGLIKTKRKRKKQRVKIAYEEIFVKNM
UniProt P42167, sequence (P42167 whole entry, looked up): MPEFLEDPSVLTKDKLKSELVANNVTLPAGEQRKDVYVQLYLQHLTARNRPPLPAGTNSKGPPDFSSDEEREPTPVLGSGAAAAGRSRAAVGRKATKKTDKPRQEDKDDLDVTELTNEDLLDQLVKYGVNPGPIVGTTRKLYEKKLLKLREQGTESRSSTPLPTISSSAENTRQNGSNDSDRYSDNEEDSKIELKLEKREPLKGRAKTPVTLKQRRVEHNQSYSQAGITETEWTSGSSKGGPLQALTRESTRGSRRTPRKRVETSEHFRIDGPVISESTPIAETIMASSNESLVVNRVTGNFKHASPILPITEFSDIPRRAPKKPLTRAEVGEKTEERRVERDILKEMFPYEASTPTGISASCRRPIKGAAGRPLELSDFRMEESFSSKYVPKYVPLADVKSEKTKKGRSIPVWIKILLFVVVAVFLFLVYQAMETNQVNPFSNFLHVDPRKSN
UniProt Q24JP5, sequence (Q24JP5 whole entry, looked up): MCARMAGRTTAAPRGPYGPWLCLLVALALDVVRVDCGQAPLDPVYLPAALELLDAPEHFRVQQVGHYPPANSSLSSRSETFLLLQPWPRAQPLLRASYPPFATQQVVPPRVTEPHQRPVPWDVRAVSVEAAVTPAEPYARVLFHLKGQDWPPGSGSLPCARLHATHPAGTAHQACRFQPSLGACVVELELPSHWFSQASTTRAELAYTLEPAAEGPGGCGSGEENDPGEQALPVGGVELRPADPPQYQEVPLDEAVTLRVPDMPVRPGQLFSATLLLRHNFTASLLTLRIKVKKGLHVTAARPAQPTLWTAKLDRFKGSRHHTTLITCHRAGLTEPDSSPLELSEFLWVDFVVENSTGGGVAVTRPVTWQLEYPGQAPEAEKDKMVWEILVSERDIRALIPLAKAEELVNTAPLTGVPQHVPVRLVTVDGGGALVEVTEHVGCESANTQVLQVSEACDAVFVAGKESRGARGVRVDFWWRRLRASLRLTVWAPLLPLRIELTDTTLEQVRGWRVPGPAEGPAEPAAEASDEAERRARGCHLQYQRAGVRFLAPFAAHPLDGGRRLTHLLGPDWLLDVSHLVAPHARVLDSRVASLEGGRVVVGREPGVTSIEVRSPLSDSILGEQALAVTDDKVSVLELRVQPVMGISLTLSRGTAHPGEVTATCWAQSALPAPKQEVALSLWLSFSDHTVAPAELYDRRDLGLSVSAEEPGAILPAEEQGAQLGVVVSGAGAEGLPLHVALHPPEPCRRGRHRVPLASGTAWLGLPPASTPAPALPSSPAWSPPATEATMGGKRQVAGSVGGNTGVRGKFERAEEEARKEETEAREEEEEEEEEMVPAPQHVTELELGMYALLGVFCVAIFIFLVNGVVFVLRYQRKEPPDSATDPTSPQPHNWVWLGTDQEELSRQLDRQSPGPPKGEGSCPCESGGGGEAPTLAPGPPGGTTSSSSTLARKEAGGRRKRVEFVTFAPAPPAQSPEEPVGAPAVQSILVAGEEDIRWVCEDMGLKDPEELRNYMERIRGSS
UniProt Q6P9G4, sequence (Q6P9G4 whole entry, looked up): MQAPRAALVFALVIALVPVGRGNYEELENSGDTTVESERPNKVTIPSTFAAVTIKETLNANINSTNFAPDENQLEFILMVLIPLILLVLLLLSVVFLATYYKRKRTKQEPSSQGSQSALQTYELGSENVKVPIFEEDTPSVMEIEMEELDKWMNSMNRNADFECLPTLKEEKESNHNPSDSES

On to TMPO isoform 2 (UniProt P42167), for which the log2 fold change with vemurafenib is 0.08; with barasertib it was 0.185; in assay [1], 0.075; with saracatinib, 0.044; with defactinib it was 0.058; in [2], 0.186. Also, the log2 fold change is -0.113 in the assay with encorafenib and -0.14 in [3].

With TLE3 (UniProt H0YL70), the values for the log2 fold change (with saracatinib; in [2]) were 0.152 and 0.153, respectively.

As to UBAP2 (UniProt Q5JV08), the log2 fold change in the assay with alisertib was -0.165; with gefitinib, -0.139.

For TNFAIP3 (UniProt P21580), the log2 fold change was 0.004 in [4]; -0.015 with barasertib; -0.412 in assay [1]; -0.063 in the assay with volasertib; 0.051 in [5]; -0.009 in [6]. Also, the log2 fold change in assay [7] is 0.017; with saracatinib, 0.029; with sotrastaurin, -0.006; with alvocidib, 0.005; in the assay with Tubastatin A it was -0.076; in [8], 0.022. Further, the log2 fold change in assay [2] is -0.009; with encorafenib, 0.276 (active); in assay [3], 0.228; in the assay with alisertib it was 0.002; in assay [9], 0.031; with gefitinib it was -0.028.

TFPI isoform 2 (UniProt P10646): the results for the log2 fold change with vemurafenib, with sotrastaurin and with defactinib were 0, -0.011 and -0.109, respectively.

In the case of UCP2 (UniProt P55851), the log2 fold change with vemurafenib was 0.09; in assay [5], -0.024; with sotrastaurin, -0.001; with Tubastatin A, 0.182; with defactinib, 0.096; with alisertib, 0.033. Besides, in the assay with gefitinib, the log2 fold change is 0.045.

TMEM154 (UniProt Q6P9G4): the log2 fold change in assay [1] is 0.022; in assay [5], -0.08; with saracatinib, -0.036; with sotrastaurin, 0.116; in the assay with Tubastatin A it was 0.063; in assay [2], -0.099. For the same target, the log2 fold change was -0.015 with encorafenib and 0.023 in assay [3].

Turning to TLK2 isoform 3 (UniProt Q86UE8), the log2 fold change was 0.104 in assay [6], -0.036 in [7] and 0.007 with alvocidib.

TPD52L2 isoform 3 (UniProt O43399): the log2 fold change is 0.026 with barasertib; -0.028 in assay [5]; -0.141 in assay [6]; 0.135 in assay [7]; 0.127 with alvocidib; 0.165 in the assay with Tubastatin A. Besides, the values for the log2 fold change (in [8]; with alisertib; with gefitinib) were 0.144, 0.094 and -0.244, respectively.

For TENM4 (UniProt Q6N022), the log2 fold change in assay [4] is -0.205; with barasertib, 0.104; with volasertib, -0.069; in assay [6], 0.534 (active); in assay [7] it was -0.257; with sotrastaurin, 0. In addition, the log2 fold change is 0.03 with alvocidib and 0.024 in assay [9].

Regarding U2AF1L5 (UniProt P0DN76), the log2 fold change in [4] is -0.013; in assay [1] it was 0.027; with volasertib, -0.036; in assay [5] it was 0.015; in assay [6], -1.21 (active); in assay [7], 0.389. Moreover, the log2 fold change with saracatinib was -0.007; in the assay with alvocidib, -0.58; with Tubastatin A it was -0.193; in assay [8] it was -0.044; in [2], -0.023; with encorafenib it was -0.101. The log2 fold change was 0.096 in assay [3], -0.045 in the assay with alisertib, -0.013 in assay [9] and -0.061 in the assay with gefitinib.

Consider TNIK isoform 5 (UniProt Q9UKE5), for which the log2 fold change in assay [4] is -0.118; with barasertib, 0.021; in the assay with volasertib, -0.087; in [5], -0.059; in assay [6] it was -0.051; in [7], -0.065. In addition, the log2 fold change in the assay with saracatinib was 0.022; with sotrastaurin, 0.034; with alvocidib it was 0.012; in the assay with Tubastatin A, -0.015; in assay [2] it was -0.04; in [9] it was 0.214.

Regarding TMEM132A isoform 2 (UniProt Q24JP5), the log2 fold change in assay [4] was 0.239; in [1], -0.078; with volasertib, -0.144; in [5], 0.028; in assay [6], 0.055; in [7], 0.3. Besides, the log2 fold change with sotrastaurin was 0.044; in the assay with alvocidib, -0.381; with Tubastatin A it was 0.136; in assay [8] it was -0.097; in the assay with encorafenib it was -0.064; in assay [3], -0.042. Besides, in [9], the log2 fold change is 1.16 (active).
